In publication PMC4336329 (PLoS ONE, 2015):
Among all 310,000 compounds or so, about 14,000 (4.5%) showed an effect of 50% or more. Effects have a minus sign here. Shown is part of a subset that was picked to be rich in strong results.

The molecules below were run against human ether-à-go-go-related gene (hERG) potassium channel (human, UniProt Q12809) (assay: primary screen, population patch clamp on CHO cells stably expressing hERG; higher = less effect of the substance).
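Also: peak tail current of the secondary pulse compared with the same well before compound.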

Sequence of human ether-à-go-go-related gene (hERG) potassium channel (Q12809 whole entry, looked up): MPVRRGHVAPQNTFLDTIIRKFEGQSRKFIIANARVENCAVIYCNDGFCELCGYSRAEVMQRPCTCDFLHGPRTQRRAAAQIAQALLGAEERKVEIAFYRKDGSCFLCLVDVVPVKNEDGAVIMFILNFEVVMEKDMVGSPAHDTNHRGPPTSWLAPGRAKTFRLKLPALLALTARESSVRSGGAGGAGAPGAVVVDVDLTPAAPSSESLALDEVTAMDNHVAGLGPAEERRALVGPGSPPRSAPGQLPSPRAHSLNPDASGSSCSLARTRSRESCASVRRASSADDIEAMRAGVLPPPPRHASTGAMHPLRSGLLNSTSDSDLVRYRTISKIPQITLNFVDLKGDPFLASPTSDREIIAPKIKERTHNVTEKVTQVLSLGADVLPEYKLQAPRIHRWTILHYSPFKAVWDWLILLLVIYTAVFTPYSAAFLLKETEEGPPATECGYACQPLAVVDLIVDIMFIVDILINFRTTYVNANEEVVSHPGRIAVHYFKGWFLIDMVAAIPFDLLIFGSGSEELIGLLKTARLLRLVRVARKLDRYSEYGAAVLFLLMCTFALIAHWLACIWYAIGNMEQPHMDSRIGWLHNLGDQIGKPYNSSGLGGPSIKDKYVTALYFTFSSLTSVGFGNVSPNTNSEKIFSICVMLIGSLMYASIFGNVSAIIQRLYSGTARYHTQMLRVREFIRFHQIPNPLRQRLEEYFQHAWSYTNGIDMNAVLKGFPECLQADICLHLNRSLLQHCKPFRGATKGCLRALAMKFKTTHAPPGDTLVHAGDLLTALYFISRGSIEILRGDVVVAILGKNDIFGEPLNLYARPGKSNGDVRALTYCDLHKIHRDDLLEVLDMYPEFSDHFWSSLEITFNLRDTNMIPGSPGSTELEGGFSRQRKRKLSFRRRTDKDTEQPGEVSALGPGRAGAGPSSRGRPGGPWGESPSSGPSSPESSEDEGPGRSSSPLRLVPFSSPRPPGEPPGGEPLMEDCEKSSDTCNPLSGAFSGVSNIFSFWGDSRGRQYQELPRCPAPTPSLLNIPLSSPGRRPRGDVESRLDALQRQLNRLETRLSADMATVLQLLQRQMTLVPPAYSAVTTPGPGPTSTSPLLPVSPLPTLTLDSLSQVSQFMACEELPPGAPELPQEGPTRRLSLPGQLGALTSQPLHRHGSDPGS

SMILES	hERG current change (%, negative = inhibition) at 10uM [%]
O=C(O)CCCN1C(=O)/C(=C\C(Cl)=C\c2ccccc2)SC1=S	13.6
CCN1CCN(c2c(Cl)cccc2NC(=O)c2ccc3c(c2)OCCO3)CC1	-38.4
CC1(C)c2ccccc2N(CC(N)=O)C12C=Cc1ccccc1O2 (centres unmarked)	-26
COc1ccc(C2(O)CN(c3ccc(C)cc3)C3=[N+]2CCCC3)cc1.[Br-] (centres unmarked)	-37.5
CN(C)S(=O)(=O)c1ccc(N2CCCC2)c(C(=O)NC2CCC(O)CC2)c1 (centres unmarked)	13.2
Cc1ccc(NC(=O)c2c([N+](=O)[O-])c(C(C)(C)C)nn2C)c(C)c1	20.7
CC(C)CC(=O)NCC(C)NC(=O)CC(C)C (centres unmarked)	3.51
c1ccc(N2CCN(Cc3nc4ccccc4[nH]3)CC2)nc1	9.64
NC(=O)C1CCN(CC(=O)Nc2nccs2)CC1	10.9
CCOC(=O)c1c(NC(=O)C2=C(C)NC(=S)NC2c2ccc(CC)cc2)sc(C)c1C (centres unmarked)	7.47
NC(=O)C1CCN(CC(=O)Nc2ccccc2N2CCOCC2)CC1	3.15
O=C1C=C(c2ccc(CO)cc2)C[C@@H](c2ccc3c(c2)OCO3)C1	-44.3
COc1ccc(CC(=O)NC(=S)Nc2ccc(S(N)(=O)=O)cc2)cc1	-17.6
C=CCNc1nc(NCCN2CCOCC2)nc(OC)n1	-4.89
CCC1CCCCN1CCCNC(=O)c1cc2c(Cl)nc3ccccc3c2s1 (centres unmarked)	-76.6
CC1(C)Cc2cccc(OCC(=O)N3CCN(c4ccccc4F)CC3)c2O1	-22.4
Cc1ccccc1CC1(CO)CCCN(C(=O)c2cccc(Cl)c2)C1 (centres unmarked)	1.01
COc1ccc(C(=O)NCC(=O)OCC(=O)NC(=O)c2ccc(C(C)(C)C)cc2)cc1OC	-23.7
O=C(Nc1ccc2oc(-c3cccnc3)nc2c1)c1ccc2c(c1)OCCO2	20.2
Cc1ccc(N2CC(C(=O)NCc3n[nH]c(=O)c4ccccc34)CC2=O)cc1C (centres unmarked)	-13.5
O=C(CSc1nnc(-c2cccs2)n1Cc1ccccc1)NCc1ccc2c(c1)OCO2	-75.8
CCOc1ccc(-c2nnc(-c3cccs3)o2)cc1OCC	1.32
O=C(NCCc1ccc(Cl)cc1)c1cccs1	-3.58

SMILES	hERG current change (%, negative = inhibition) at 10uM [%]
N#CC1=C(Nc2ccccc2)SC=C(c2ccc(Cl)c(Cl)c2)N=C1N1CCOCC1	-50.9
COc1ccc(CCNC(=O)Cn2nnc(-c3cccs3)n2)cc1OC	-7.76
CC(C)CCn1c(CN2CCN(C(=O)c3ccco3)CC2)nc2c1c(=O)n(C)c(=O)n2C	-39.9
CCOc1ccc(CCNC(=O)C2CCCN(c3nn4c(=O)cc(C)nc4s3)C2)cc1 (centres unmarked)	-24.2
O=C(c1ccc2c(=O)n3c(nc2c1)CCC3)N1CCN(S(=O)(=O)c2cccc(F)c2)CC1	-4.8
COCCn1nnnc1C(c1ccccc1OC)N1CCN(c2ccccc2)CC1.Cl (centres unmarked)	-4.6
COc1ccc(NC(=O)n2ncc3cc(Cl)ccc32)cc1OC	21.3
CCN1CCC[C@H]1CNC(=O)c1c(O)c(Cl)cc(Cl)c1OC.O=C(O)C(O)C(O)C(=O)O	-13.8
CCCCn1c(=N)n(CC(O)c2ccccc2)c2ccccc21.Cl (centres unmarked)	-64.9
Cc1nn(C)c(=O)n1N(C)c1ncc(C(F)(F)F)cc1Cl	23.8
O=C(COC(=O)c1ccccc1C(=O)c1ccc(Cl)cc1)NCC1CCCO1 (centres unmarked)	1.96
Cl.c1ccc(N2CCN(c3nc(NCc4ccco4)c4ccccc4n3)CC2)cc1	-73.6
Cc1cc(NC(=O)c2cccc(S(=O)(=O)N3CCCCCC3)c2)n(-c2ccccn2)n1	13.4
Cc1ccc(C(=O)c2ccccc2C(=O)OCC(=O)NCCc2ccc(Cl)cc2Cl)cc1	-9.96
COc1ccc(C2=CC(=O)C[C@H](c3ccc(F)cc3)C2)cc1F	-16.5
Cc1ccc(NC(=O)/C(=C/c2cccs2)NC(=O)c2ccco2)cc1	6.71
Cc1c(CCOC(=O)C23CC4(C)CC(C)(CC(C)(C4)C2)C3)sc[n+]1CC(=O)c1ccccc1.[Br-]	-19.5
COc1ccc(NS(=O)(=O)c2cccc(C(=O)NCC(c3ccc(OC)cc3)N3CCCC3)c2)cc1 (centres unmarked)	-46.7
COc1ccc(CNC(=O)N2CCN(c3ccc(F)cc3)CC2)cc1Cl	-26.1
Cc1cc(CN2CCCC(CNC(=O)c3ccc(F)cc3)C2)cc(C)c1O (centres unmarked)	-24.1
CS(=O)(=O)Nc1ccc(C(=O)Nc2ccccc2-c2ccccc2)cc1	-65.9
CC1(C)Cc2ccccc2-c2nnc(SCC(=O)Nc3ccc4c(c3)OCO4)n21	-63.2
CCCCCCCCS(=O)C1CS(=O)(=O)CC1O (centres unmarked)	5.75

SMILES	hERG current change (%, negative = inhibition) at 10uM [%]
CCC(NC(=O)c1ccccc1NC(=O)c1ccco1)C(=O)NC1CCCCC1 (centres unmarked)	-22.5
COc1ccc(CN2CCN(C(=O)CCC(=O)Nc3nnc(C4CCCCC4)s3)CC2)cc1F	-50.2
COc1ccc(C(=O)NCCSc2ccc(C)cc2)cc1	-11
O=c1[nH]c(=O)n(Cc2ccco2)c(O)c1/C=N/N1CCCCC1	3.21
Cc1cccc(C)c1NC(=O)CN(C)C(=O)C1CCN(c2ncnc3sc(C)c(C)c23)CC1	-46.7
COc1cc(OC)c(CN2CCCN(C)CC2)cc1Br	18.1
Cc1ccc(C(=O)OCC(=O)NNC(=O)COc2ccc(Cl)cc2)c(O)c1	-2.08
CCOC(=O)C1(CCOc2ccccc2)CCN(C(=O)c2ccc(-n3cccn3)cc2)CC1	-78.9
O=C(OCc1c(F)cccc1Cl)c1cc([N+](=O)[O-])ccc1N1CCOCC1	3.43
O=C(Cc1c(F)cccc1Cl)NC1CCN(Cc2ccccc2)CC1	-0.715
O=C(CCCOc1ccc(Cl)cc1)Nc1cccc(C(=O)O)c1	13
N#Cc1ncc(-c2ccc3c(c2)OCCOCCOCCOCCO3)nc1C#N	-69
CSCC[C@H](NC(=O)OC(C)(C)C)c1nnc(SCC(=O)Nc2ccc(C)cc2C)o1	-50.1
O=C(c1ccc(F)cc1)N1CCN2C(=O)c3ccccc3C12c1ccccc1 (centres unmarked)	-31.5
CCc1nc(SCc2cccnc2)c2c(=O)n(C)c(=O)n(C)c2n1	-10.7
O=S(=O)(NCc1cccnc1)c1cccc2cccnc12	6.44
CCOc1ccc(OCC)c(NC(=O)C2CCN(c3nn4c(=O)cc(C)nc4s3)CC2)c1	-30.5
Cc1ccc(OCCNC(=O)CCNS(=O)(=O)c2ccc(Br)cc2)cc1	15.7
COc1ccc(CCC(=O)Nc2nc(C)c(C(=O)N(C)C)s2)cc1	-2.23
OCCN1CCN(c2nnc(-c3ccccc3)c3ccccc23)CC1	-23.5
CN(c1cccc(Cl)c1)S(=O)(=O)c1cccc(C(=O)NN2CCOCC2)c1	-14.1
Cc1cc(C)c(CSc2ncc(-c3ccc([N+](=O)[O-])cc3)[nH]2)c(C)c1	-10.2
CCCCCn1c(CN2CCN(Cc3ccccc3)CC2)nc2c1c(=O)n(C)c(=O)n2C	-68

SMILES	hERG current change (%, negative = inhibition) at 10uM [%]
O=C(N/N=C/c1c[nH]c2ccccc12)C1CC1c1ccccc1 (centres unmarked)	-4.47
Cc1ccc(Nc2nc(COC(=O)C3CC3)cs2)cc1	-13.1
C/C=C/c1ccc(OCCCNCC(C)O)c(OC)c1 (centres unmarked)	-29.2
CC(=O)Nc1ccc(C=C(C(C)=O)C(C)=O)cc1	2.2
CC(C)OP(=O)(OC(C)C)C(NC(=O)c1ccccc1)C(N)=O (centres unmarked)	-3.65
COc1ccccc1/C=C1\SC(=S)N(CCC(=O)NCCc2ccc(O)cc2)C1=O	15.1
N#CC1=C(N)OC(c2ccccc2)=C(C#N)C1c1ccc2c(c1)OCO2 (centres unmarked)	14.3
O=P(O)(O)O.c1ccc(CSCCc2ccncc2)cc1	-5.48
CC1CCCN(CCC(=O)Nc2ccc(F)c(F)c2)C1 (centres unmarked)	-30.1
CC1CCCC(C)N1c1ccc(S(=O)(=O)N2CCOCC2)cc1Cl (centres unmarked)	11.5
O=C(CCn1nc(-c2ccccc2)ccc1=O)N1CCN(c2ccccn2)CC1	-53.1
CN(C)CCCN1C(=O)c2cccc3cccc(c23)C1=O	-16
CCOC(=O)N1CCN(C(=O)c2cc(S(=O)(=O)N3CCc4ccccc43)ccc2OC)CC1	-52.1
Br.O=C(CN1C2=NCCCN2c2ccccc21)c1cccc(Br)c1	-71
CC(=O)OCc1cc2cccc(C)c2[nH]c1=O	-9.76
O=C(CCNC(=O)c1ccc([N+](=O)[O-])cc1)Nc1ccccc1N1CCCCC1	-34.9
O=C1NCN(c2ccccc2)C12CCN(CCCC(c1ccc(F)cc1)c1ccc(F)cc1)CC2	-75.8
COc1ccc(NC(=O)c2c(C)nn(-c3ccccc3)c2Cl)cc1	20.4
CC1Cc2ccccc2N1S(=O)(=O)c1cccc(C(=O)NCCCn2ccnc2)c1 (centres unmarked)	-50.1
Cc1ccc(C2CC(c3ccccc3C)n3nc(N)nc3N2)cc1 (centres unmarked)	-14.6
